# “And” between values parts separate entries of the source, which are not always exact repeats. Equal entries are not always repeated. Inconclusive results are not listed. Unmarked numbers belong to inactive results. The source made the active and inactive calls. The call rests on the fitted dose curve; in most records, active means well fitted curve in the direction sought with a large enough effect; inconclusive means small, poorly fitted or top-dose-only effect, or another doubt; inactive means no such curve, though single readings can be large; an effect the other way counts as inactive or inconclusive.
# Legend:
# [1] = target: Cellular tumor antigen p53 (Homo sapiens) (UniProt P04637); test: Primary qHTS for small molecule compounds that upregulate eGFP-tagged delta133p53alpha (in N-terminal) cells. (AID 2060322); conditions: NCI-H358 eGFP-delta133p53alpha fluorescence, 24 h; activation: hits give high values;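 further: cells pre-induced with doxycycline then dosed without doxycycline; series mostly up to about 56 µM; 0% = DMSO vehicle and 100% = reference activator; nearly all actives have a fitted effect of over 75% in size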
# How it was run: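 NCI-H358 cells pre-induced 24 h with 10 ng/ml doxycycline for eGFP-delta133p53alpha, plated dox-free and exposed 24 h at 37C to titrated compounds. Fixed, Hoechst-stained; gated GFP peak intensity by laser scanning cytometry, normalized to DMSO (0%) and 57.5 uM 5-azacytidine (100%).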
# [2] = BET inhibitor-based combinations targeting novel dependencies in MECOM-rearranged (r) AML: OCI-AML3 cell line (AID 2202232); conditions: Potency: OCI-AML3 viability; further: nearly all actives have a fitted effect of over 35% in size; further: potency means the concentration at half of the fitted maximal effect
# How it was run: (§1)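 Cells were plated at 500 per well and exposed to an 11-point dose series of each drug for 48 hr. Viability was measured by CellTiter-Glo luminescence, normalized to DMSO and empty-well controls, and summarized as AUC and per-cell-line Z-AUC.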
# [3] = BET inhibitor-based combinations targeting novel dependencies in MECOM-rearranged (r) AML: HNT-34 cell line (AID 2202234); further: nearly all actives have a fitted effect of over 35% in size; further: potency means the concentration at half of the fitted maximal effect
# How it was run: (§2)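 Activity is given as area under the curve and as Z-AUC, mean-centred within each cell line. It comes from 11-point dose curves normalized to DMSO and empty wells. CellTiter-Glo luminescence was read after 48 hr drug exposure of 500 cells/well.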
# [4] = BET inhibitor-based combinations targeting novel dependencies in MECOM-rearranged (r) AML: AML-191 cell line (AID 2202236; further: nearly all actives have a fitted effect of over 35% in size; further: potency means the concentration at half of the fitted maximal effect)
# How it was run: as §1
# [5] = BET inhibitor-based combinations targeting novel dependencies in MECOM-rearranged (r) AML: AML-194 cell line (AID 2202237; further: nearly all actives have a fitted effect of over 40% in size; further: potency means the concentration at half of the fitted maximal effect)
# How it was run: as §1
# [6] = BET inhibitor-based combinations targeting novel dependencies in MECOM-rearranged (r) AML: UCSD-AML1 cell line (AID 2202235); further: nearly all actives have a fitted effect of over 40% in size; further: potency means the concentration at half of the fitted maximal effect
# How it was run: as §2
# [7] = BET inhibitor-based combinations targeting novel dependencies in MECOM-rearranged (r) AML: MV-4-11 cell line (AID 2202233); further: potency means the concentration at half of the fitted maximal effect; nearly all actives have a fitted effect of over 45% in size
# How it was run: as §2
# Sequence of Cellular tumor antigen p53 (Homo sapiens) (P04637 whole entry, looked up): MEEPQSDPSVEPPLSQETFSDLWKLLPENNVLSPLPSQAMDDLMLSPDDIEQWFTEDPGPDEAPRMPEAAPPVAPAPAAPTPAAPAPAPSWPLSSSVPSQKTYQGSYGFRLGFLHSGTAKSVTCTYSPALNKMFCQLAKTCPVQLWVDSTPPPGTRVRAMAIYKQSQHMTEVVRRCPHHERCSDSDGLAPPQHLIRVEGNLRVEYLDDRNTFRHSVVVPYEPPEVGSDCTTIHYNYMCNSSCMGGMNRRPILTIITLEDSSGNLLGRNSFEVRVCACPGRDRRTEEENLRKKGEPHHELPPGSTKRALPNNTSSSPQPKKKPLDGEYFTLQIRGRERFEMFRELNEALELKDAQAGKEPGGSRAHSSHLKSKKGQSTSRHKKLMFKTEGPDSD
Compound,activation [1],Potency [2],Potency [3],Potency [4],Potency [5],Potency [6],Potency [7]
COc1cc2c(cc1Cc1cccc(Cl)c1F)c(=O)c(C(=O)O)cn2[C@H](CO)C(C)C,-15%,16.6 µM (active),3.72 µM (active),9.34 µM (active),8.33 µM (active),–,–
COc1ccc(-c2ccc3cc(C(=O)O)ccc3c2)cc1C12CC3CC(CC(C3)C1)C2,-14.2% and 5.04%,0.0033 µM (active),inactive,inactive,inactive,inactive,–
NC(=O)[C@@H](CCC(F)(F)F)N(Cc1ccc(-c2ncon2)cc1F)S(=O)(=O)c1ccc(Cl)cc1,12.6%,inactive,–,–,inactive,inactive,–
CC[C@@]1([C@@H]2O[C@@H]([C@H]3O[C@@](O)(CO)[C@H](C)C[C@H]3C)C[C@H]2C)CC[C@H]([C@]2(C)CC[C@]3(C[C@H](O)[C@@H](C)[C@@H]([C@@H](C)[C@@H](OC)[C@H](C)C(=O)O)O3)O2)O1,7.91%,–,0.0811 µM (active),–,–,–,0.574 µM (active)
CCOC(CN1C(=O)[C@](CC(=O)Nc2ccc(C)cc2)(NC(=O)Nc2ccc(C)cc2)c2ccccc21)OCC,0.237%,–,–,–,–,–,23.5 µM (active)
O=c1c(O)c(-c2ccc(O)c(O)c2)oc2cc(O)ccc12,-6.9%,–,–,–,–,–,2.63 µM (active)
COc1cc2ncnc(Nc3cccc(Br)c3)c2cc1OC,29.9%,–,9.34 µM (active),20.9 µM (active),–,20.9 µM (active),9.34 µM (active)
COc1ccc(-c2cc(=O)c3c(O)cc(O)cc3o2)cc1O,29.3%,–,–,–,–,–,5.25 µM (active)
